Wnt bcat act = activates Wnt/beta-catenin signaling in a reporter cell assay; actives 1.2% (n = 300,000); AID 743398; activator, plate reader; activation, % at 9.35 µM; in the data active = activation above about 30%, passing the limit was not always enough; inconclusive = no clear call, values can overlap the other calls;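 note: 0% = neutral control wells and 100% = positive control wells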
MITF act = MITF TRPM1 promoter activation in melanoma cells; actives 0.75% (n = 300,000); activation, % at 12.5 µM; SK-MEL-5 TRPM1-promoter luciferase, 24 h; % of positive control, neutral wells = 0;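 active = mean activation of at least 80% with every replicate also reaching 80%; inconclusive = mean reaches 80% but some replicate falls short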;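 note: 0% = neutral control wells and 100% = parthenolide positive control wells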
esBAF inh = inhibitors of esBAF chromatin remodeling in mouse ES cells | Bmi1-luciferase knock-in reporter, 24 h; 100% = twice the neutral-well signal | actives 2% (n = 350,000) | reporter increase, % at 12.5 µM; in the data active = activation above about 40%; inconclusive = no clear call, values can overlap the other calls;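 note: 0% = median of the plate's neutral control wells and 100% = double that signal; a rise in the Bmi1 reporter signal indicates esBAF inhibition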
TRPM1 prom inh = inhibitors of MITF-driven TRPM1 promoter in melanoma cells | SK-MEL-5 TRPM1 promoter luciferase, 24 h | inhibition, % at 12.5 µM | actives 0.83% (n = 330,000) | AID 488899;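 active = mean inhibition across replicates of 60% or more, whatever share of single replicates reaches that level; inconclusive = some that reach 60%, reason not given; inactive = mean inhibition across replicates below 60%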
EWS-Fli inh = blocks EWS/Fli oncoprotein-driven transcription | actives 0.67% (n = 350,000) | inhibition, % at 12.6 µM | A673 NR0B1-luciferase reporter, viability-normalised | AID 651661;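 active = mean inhibition of at least 50% after viability correction, with every replicate also passing that limit; inconclusive = mean reaches 50% but only one of two replicates passes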;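 note: firefly luciferase signal divided by Alamar Blue viability fluorescence both relative to DMSO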
PAX8 reporter = lowers PAX8-driven luciferase in RMG-I cells; RMG-I TPO-luciferase reporter, SteadyGlo, 24 h; actives 1.2% (n = 360,000); inhibition, % at 12.6 µM;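 active = mean replicate inhibition at least 60% with every replicate also reaching 60%; inconclusive = only one of the two criteria is met; inactive = mean below 60% and not all replicates reaching 60%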;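 note: luciferase light reporting Pax8 driven TPO promoter activity; plate controls were median of neutral control wells for no effect and mitoxantrone controls for full effect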
* marks the source's active call; other numbers are inactive results; ? = inconclusive; · = not tested or not shown. The list is not random: actives were taken first. Their share in the collection is about 4%.

SMILES	Wnt bcat act	MITF act	esBAF inh	TRPM1 prom inh	EWS-Fli inh	PAX8 reporter
CN1CCN(S(=O)(=O)c2ccc(NC(=O)Nc3cccc(Cl)c3)cc2)CC1	·	10	-1	-10	·	·
OCC1OC(n2ccc3c(NO)ncnc32)C(O)C1O (stereo not drawn)	-3	-95	·	95*	49	·
CC(=O)OC[C@]1(OC(C)=O)C[C@@]23CC[C@H]4[C@@](C)(CCC[C@@]4(C)C(=O)O)[C@@H]2CC[C@@H]1C3	-2	6	-6	0	6	-13
FC(F)Oc1ccc(NC(=S)NC23CC4CC(CC(C4)C2)C3)cc1	-1	4	50*	-4	-28	-48
Cn1c(=O)c(=O)n(C)c2cc([N+](=O)[O-])c([N+](=O)[O-])cc21	2	-1	·	-1	41	0
O=C(O)CC(NC(=O)C1c2ccccc2Oc2ccccc21)c1ccc(OC2CCCC2)cc1 (stereo not drawn)	0	-10	·	9	2	121*
CC(=O)c1ccc2oc3ccccc3c(=O)c2c1	11	80*	44*	-75	-83	-96
CCCCS/C(N)=N/N=C/c1ccccc1O	·	69	·	-64	·	·
CC(=O)c1ccc2c(c1)C1C=CCC1C(c1ccncc1)N2 (stereo not drawn)	·	34	54*	-31	·	·
C=C1C(=O)C23C(O)C1CCC2C12COC3(O)C(O)C1C(C)(C)CCC2O (stereo not drawn)	-1	·	9	·	68*	·
CCC(=O)N1CC2(C1)[C@H](c1ccc(-c3ccccc3OC)cc1)[C@H](CO)N2C(C)=O	·	·	·	·	2	0
Cc1cc(NC(=O)c2cccc(Br)c2)n[nH]1	25	56	47*	-53	-83	-102
CN1[C@@H]2Cn3c(ccc(-c4ccc(F)cc4)c3=O)[C@H]1[C@@H](C(=O)Nc1nccs1)[C@@H]2CO	·	·	-3	·	2	-1
O=C(Nc1nc(-c2ccc3c(c2)OCO3)cs1)C1CC1	-1	93*	7	-92	-147	-208
Cc1cccnc1NC(=O)CCCNC(=O)c1ccc(Cl)cc1	2	7	4	-7	5	-17
CSc1ncccc1C(=O)OCc1ccccc1F	-1	56	50*	-53	·	·
CCC(=O)N1CCC2(CC1)CN(C(=O)c1ccccn1)[C@H](CO)c1c2c2ccc(OC)cc2n1C	·	·	·	·	-1	·
C[C@H](CO)N1C[C@H](C)[C@@H](CN(C)Cc2ccc(C(=O)O)cc2)OCCCC[C@H](C)Oc2ccc(NC(=O)Nc3ccc4c(c3)OCO4)cc2C1=O	·	·	10	·	-6	0
C[C@@H]1CN([C@@H](C)CO)C(=O)c2c(c3ccccc3n2C)-c2ccccc2CO[C@@H]1CN(C)Cc1cccc(C(F)(F)F)c1	·	·	·	·	2	56
CCOc1ccc(S(=O)(=O)N2CCN(C(=O)CN3C(=O)NC(C)(C)C3=O)CC2)cc1	47*	8	-10	-8	2	11
COc1ccc(C(=O)Nc2cc(OC)cc(OC)c2)cc1	-2	·	0	-20	·	·
O=C(O)Cn1c(SCc2ccccc2)nc2ccccc21	1	2	-5	-2	·	·
COc1ccccc1CNC(=O)C[C@H]1C[C@H]2c3cc(NC(=O)CC4CC4)ccc3O[C@H]2[C@@H](CO)O1	·	·	-2	·	0	13
CCCC(=O)Nc1nc(-c2ccc(OC)cc2)cs1	·	48	68*	-50	·	·
COc1ccc2c3c([nH]c2c1)[C@@H](CO)N(C(=O)c1ccncc1)CC31CN(C(=O)C2CCC2)C1	·	·	·	·	-4	-17
SMILES	Wnt bcat act	MITF act	esBAF inh	TRPM1 prom inh	EWS-Fli inh	PAX8 reporter
C=CC1c2ccccc2/C=C(C(=O)OC)\C(C(=O)OC)=C/N1Cc1ccc(OC)cc1 (stereo not drawn)	·	·	·	·	20	-13
C[C@@H]1CN([C@H](C)CO)C(=O)c2c(c3ccccc3n2C)-c2ccccc2CO[C@@H]1CN(C)C(=O)Nc1cccc(C(F)(F)F)c1	·	·	·	·	11	12
O=C(Nc1nc(-c2ccccc2)cs1)c1cccs1	·	61	62*	-61	·	·
CN(C)CCCNC(=O)C[C@H]1CC[C@H](NS(=O)(=O)c2ccc(F)cc2)[C@@H](CO)O1	·	·	2	·	-1	-7
COc1ccc(-c2ccc3c(c2)O[C@H](CN(C)CC2CCOCC2)[C@H](C)CN([C@@H](C)CO)S3(=O)=O)cc1	·	·	-2	·	5	·
Cc1noc(C)c1NC(=O)Nc1ccc2c(c1)C(=O)N([C@H](C)CO)C[C@@H](C)[C@@H](CN(C)C(=O)Nc1ccc3c(c1)OCO3)OCCCC[C@@H](C)O2	·	·	4	·	-12	·
Cc1cc(C)n2nc(SCc3ccccc3F)nc2n1	2	22	?	-25	-39	-6
COc1ccc(OCc2cc(C(=O)NC(C)c3nc(C)cs3)no2)c(Cl)c1 (stereo not drawn)	1	·	61*	·	-80	-113
CN(C)CCNC(=O)COc1ccc(C23CC4CC(CC(C4)C2)C3)cc1	-3	-70	·	70*	31	-12
O=C(C1CC1)N1CC2(C1)[C@H](c1ccccc1)[C@H](CO)N2Cc1nccs1	·	·	·	·	-9	5
CCOC(=O)c1sc(=NC(=O)c2ccccc2)n(C)c1C	44*	68	71*	-64	-74	19
O=Cc1c(-c2ccc(Cl)cc2)oc2ccc(O)cc12	84*	·	?	·	-77	-170
CCC(=O)C1CCCN(C(=O)CCc2nnc(-c3ccc(C(C)=O)s3)o2)C1 (stereo not drawn)	22	49	83*	-56	-105	-210
Cc1c(Cl)cccc1Nc1nc(N)nc(CSCCO)n1	·	-11	·	11	·	·
Nc1ccc(S(=O)(=O)Nc2cnc3c(Cl)cccc3n2)cc1	0	3	·	-3	-4	80*
C[C@H](CO)N1C[C@H](C)[C@H](CN(C)Cc2ccc(C(F)(F)F)cc2)OCCCC[C@H](C)Oc2ccc(NC(=O)Nc3ccc(F)cc3)cc2C1=O	·	·	-8	·	19	52
Cc1[nH]c2ccccc2c1C(=O)/C=C/c1ccccc1	-2	23	84*	-19	·	·
Cc1cc(C(=O)Nc2ccc3ccccc3c2)c(C)o1	34*	70	1	-72	-49	-106
Cc1cc(C(=O)OCC(=O)N2CCc3ccccc32)c(C)o1	·	58	50*	-50	·	·
C[C@H](CO)N1C[C@H](C)[C@@H](CN(C)S(C)(=O)=O)Oc2ccc(NC(=O)Nc3ccc(F)cc3)cc2C1=O	·	·	-4	·	-6	-12

Screens (PubChem)
